Reference: the supplement of paper PMC9694430
“And” between values parts separate entries of the source, which are not always exact repeats. Equal values may be shown once.

How the values were obtained:
Assay in all cases: thermal shift delta Tm vs DMSO control; higher = stronger stabilization (binding)
Details in all cases: 12.5 µM; protein concentration 2 µM
LOC_OS01G57100-cb003 = system: LOC_OS01G57100-cb003
Summary of the method: (§1)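 The melting temperature shift given here is a triplicate mean, measured against protein that received only DMSO. Melting temperatures came from Boltzmann fits of differential scanning fluorimetry data on E. coli-expressed, purified rice kinase domain constructs. Each 19.5 μl well contained 2 μM kinase, 100 mM potassium phosphate pH 7.5, 150 mM NaCl, 10% glycerol, 5 × SYPRO Orange and compound in DMSO. Plates were scanned from 25°C to 95°C at 0.05°C/s.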

LOC_OS01G60330-cb001 = system: LOC_OS01G60330-cb001
Summary of the method: as §1

LOC_OS01G60700-cb002 = system: LOC_OS01G60700-cb002
Summary of the method: as §1

LOC_OS01G63280-cb003 = system: LOC_OS01G63280-cb003
Summary of the method: as §1

LOC_OS01G67340-cb003 = system: LOC_OS01G67340-cb003
Summary of the method: as §1

LOC_OS01G70970-cb002 = system: LOC_OS01G70970-cb002
Summary of the method: as §1

LOC_OS02G07810-cb001 = system: LOC_OS02G07810-cb001
Summary of the method: as §1

LOC_OS02G08530-cb003 = system: LOC_OS02G08530-cb003
Summary of the method: as §1

LOC_OS02G14120-cb001 = system: LOC_OS02G14120-cb001
Summary of the method: as §1

LOC_OS02G17970-cb001 = system: LOC_OS02G17970-cb001
Summary of the method: as §1

Compound	thermal shift delta Tm (LOC_OS01G57100-cb003)	thermal shift delta Tm (LOC_OS01G60330-cb001)	thermal shift delta Tm (LOC_OS01G60700-cb002)	thermal shift delta Tm (LOC_OS01G63280-cb003)	thermal shift delta Tm (LOC_OS01G67340-cb003)	thermal shift delta Tm (LOC_OS01G70970-cb002)	thermal shift delta Tm (LOC_OS02G07810-cb001)	thermal shift delta Tm (LOC_OS02G08530-cb003)	thermal shift delta Tm (LOC_OS02G14120-cb001)	thermal shift delta Tm (LOC_OS02G17970-cb001)
O=C1Nc2ccccc2/C1=C1/Nc2ccccc2C1=O [Indirubin]	0.93 °C	1.8 °C	2.12 °C	0.55 °C	0.71 °C	0.76 °C	1.4 °C	1.85 °C	-0.51 °C	0.97 °C
CN1CCC(Nc2nc(Nc3ccc(Oc4ccccc4)cc3)c3c(=O)[nH]cc(Br)c3n2)CC1	1.9 °C	3.13 °C	1.69 °C	0.86 °C	1.7 °C	3.58 °C	0.79 °C	3.25 °C	3.98 °C	0.52 °C
O=C(Nc1ccc(-c2ccnc(Nc3ccc(N4CCOCC4)cc3)n2)cc1)C1CCCN1 (stereo not given)	0.26 °C	0.51 °C	1.22 °C	0.08 °C	-0.06 °C	0.39 °C	0.59 °C	0.66 °C	3.38 °C	0.54 °C
Cc1ncc(-c2ccnc(Nc3ccc(S(C)(=O)=O)cc3)n2)n1C(C)C	1.7 °C	2.38 °C	1.21 °C	4.42 °C	1.74 °C	1.45 °C	1.42 °C	2.22 °C	5.76 °C	1.78 °C
CC(C)(O)CNc1ncc(-c2ccnc(Nc3ccncc3)n2)c(CC2CC2)n1 [VPS34 inhibitor 1 (Compound 19, PIK-III analogue)]	1.59 °C	0.38 °C	0.34 °C	0.12 °C	-0.02 °C	0.5 °C	-0.03 °C	0.85 °C	4.52 °C	0.28 °C
CN(C)S(=O)(=O)c1ccc2c(c1)/C(=C/c1cc3c([nH]1)CCCC3)C(=O)N2	6.51 °C	10.9 °C	1.5 °C	7.86 °C	11.3 °C	5.65 °C	1.5 °C	5.64 °C	13 °C	1.69 °C
O=C1NCCc2[nH]c(-c3ccncc3)cc21	1.88 °C	1.38 °C	0.92 °C	0.5 °C	1.42 °C	0.32 °C	0.78 °C	2.64 °C	1.75 °C	0.79 °C
COc1cc2nccc(Oc3ccc(NC(=O)Nc4cc(C)on4)c(Cl)c3)c2cc1OC [Tivozanib (AV-951)]	1.99 °C	1.29 °C	0.04 °C	1.3 °C	0.1 °C	0.66 °C	0.91 °C	1.02 °C	6.58 °C	0.14 °C
C=C[C@@](C)(/C=C/c1ccc(O)cc1)CCC=C(C)C [Bakuchiol]	-0.4 °C	0.36 °C	0.05 °C	0.51 °C	-0.02 °C	0.49 °C	-0.84 °C	0.6 °C	0.29 °C	0.27 °C
C=CC(=O)Nc1cccc(Nc2nc(Nc3ccc(NC4CN(CCF)C4)cc3OC)ncc2C(F)(F)F)c1	0.4 °C	0.07 °C	0.83 °C	0.2 °C	-0.31 °C	0.87 °C	0.93 °C	3.91 °C	1.12 °C	0.41 °C
Nc1cc(C(F)(F)F)c(-c2cc(N3CCOCC3)nc(N3CCOCC3)n2)cn1 [Buparlisib (BKM120, NVP-BKM120)]	2.16 °C	0.57 °C	1.2 °C	0.16 °C	0.47 °C	0.27 °C	1.48 °C	0.84 °C	0.46 °C	0.37 °C
CCc1ccc(/C=C2/SC(=S)NC2=O)cc1	3.2 °C	1.11 °C	2.87 °C	0.27 °C	0.34 °C	1.39 °C	1.4 °C	1.74 °C	1.62 °C	1.54 °C
N#Cc1c(O)c2c(-c3ccc(-c4ccccc4O)cc3)csc2[nH]c1=O	3.04 °C	1.32 °C	1.46 °C	0.82 °C	0.95 °C	0.52 °C	1.91 °C	1.2 °C	0.5 °C	1.96 °C
C[C@@H](Oc1ccc2[nH]nc(/C=C/c3cnn(CCO)c3)c2c1)c1c(Cl)cncc1Cl	2.21 °C	7.79 °C	0.64 °C	7.65 °C	12.6 °C	12.2 °C	0.37 °C	5.56 °C	15 °C	-0.09 °C
O=C(Nc1ccc(OC(F)(F)F)cc1)c1sccc1NCc1ccnc2ccccc12	0.93 °C	2.48 °C	0.05 °C	6.18 °C	0.22 °C	1.27 °C	1.03 °C	0.68 °C	0.49 °C	0.48 °C
O=C(NC1CCNCC1)c1n[nH]cc1NC(=O)c1c(Cl)cccc1Cl	0.75 °C and 1.2 °C	0.78 °C and 1.25 °C	0.49 °C and 1.4 °C	0.02 °C and 0.4 °C	-0.21 °C and 0.3 °C	0.28 °C and 0.16 °C	0.48 °C and 1.2 °C	0.49 °C and 0.58 °C	-0.32 °C and 0.19 °C	0.23 °C and 1.28 °C
CN(C)CCOc1ccc(-c2nc(-c3ccncc3)c(-c3ccc4c(c3)CC/C4=N\O)[nH]2)cc1	1.76 °C	0.92 °C	0.49 °C	0.02 °C	-0.45 °C	0.15 °C	1.2 °C	0.96 °C	-0.05 °C	-0.1 °C
O=c1cc(-c2cccc3c2Sc2ccccc2S3)oc(N2CCOCC2)c1	0.21 °C	1.07 °C	0.76 °C	0.32 °C	-0.52 °C	-0.34 °C	0.78 °C	0.47 °C	0.45 °C	0.59 °C
COc1cc(Nc2ncc(F)c(Nc3ccc4c(n3)NC(=O)C(C)(C)O4)n2)cc(OC)c1OC [R406 (free base)]	5.12 °C	8.58 °C	0.44 °C	0.7 °C	1 °C	3.16 °C	2.03 °C	4.18 °C	13 °C	0.86 °C
C[C@H]1[C@H](C)CC[C@]2(C(=O)O)CC[C@]3(C)C(=CC[C@@H]4[C@@]5(C)C[C@@H](O)[C@H](O)[C@@](C)(CO)[C@@H]5CC[C@]43C)[C@H]12 [Asiatic Acid]	2.35 °C	0.45 °C	0.54 °C	-0.01 °C	0.72 °C	0.06 °C	0.83 °C	0.74 °C	0.58 °C	0.33 °C
